The values below come from PubChem BioAssay (NCI).

SMILES strings stand for the structures. Values joined by “and” are separate entries in the source; they are usually repeats but may differ in a detail not shown here. Identical values can stand only once. This is part of a sample that, as a whole, favours compounds with a hit. Of some 83,000 tested, about 20% had one in any assay.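 Interpretation: 100, growth as untreated; towards 0, rising growth inhibition; 0, no net growth; 0 to -100, cell death. Compounds scoring below 10 were considered active.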 Unmarked numbers belong to inactive results. Active and inactive are the calls of the source.

In the experiment the test system is MDA-MB-468 breast. The experiment in a line: NCI-60 one-dose screen, 48 h (100 = growth as untreated, 0 = no growth, -100 = all killed). The settings on record: 10 µM unless noted.
`Cc1ccc2c(n1)C(=O)C(Cl)=C(Nc1cc(C(F)(F)F)cc(C(F)(F)F)c1)C2=O`: the growth was 32.5%.

In the case of `Cc1nn(-c2ccccc2)c(Oc2ccccc2)c1/C=N/NC(=O)Cn1c(=O)sc2ccccc21`, the growth was 13.7%.

In the case of `COC1/C=C/OC2(C)Oc3c(C)c(O)c4c(O)c(c(/C=N/N(c5ccccc5)c5ccccc5)c(O)c4c3C2=O)NC(=O)C(C)=C/C=C/C(C)C(O)C(C)C(O)C(C)C(OC(C)=O)C1C` (stereo unspecified), the growth is -44.7% (active). With `C=C(C)[C@@H]1CC[C@]2(C(=O)O)CC[C@]3(C)[C@H](CC[C@@H]4[C@@]5(C)C[C@@H](CC#Cc6ccccc6)C(=O)C(C)(C)[C@@H]5CC[C@]43C)[C@@H]12`, the growth is 19.8%. On to `C=C1C(=O)O[C@H]2[C@H]1CC/C(C=Nc1c(N)cc(C(F)(F)F)cc1Br)=C\CC[C@@]1(C)O[C@@H]21`, for which the growth is -16.6% (active). For `O=C(C(=O)N1CCOCC1)c1ccc(O[C@H]2O[C@H](CO)[C@@H](O)[C@H](O)[C@@H]2O)cc1`, the growth was 97.5%. `COc1cc(OC)cc(C(=O)Nc2sc3c(c2C(N)=O)CCC(=O)C3)c1`: the growth was 37.1%. As to `[2H]C1([2H])NC([2H])([2H])C([2H])([2H])N(c2ccc(Nc3ncc4cc(C(=O)N(C)C)n(C5CCCC5)c4n3)nc2)C1([2H])[2H]`, the growth is 99.5%.

As for `N#CC(Cc1cccc2ccccc12)c1cc2ccccc2[nH]1` (stereo unspecified), the growth is 93.2%. As for `COc1cc(OC)c(C(=O)C(CN(C)C)CN(C)C)cc1OC`, the growth was -73.3% (active). Take `C/C(Cc1ccc(Cl)cc1)=C(/c1ccc(Cl)cc1)c1ccc(OCCN(C)C)cc1`: the growth was 17.2%. In the case of `CC(Oc1ccc(Cl)cc1)c1ccccc1` (stereo unspecified), the growth is 99.9%. The same measure for `O=c1[nH]c(=O)n(C2OC(CO)C(O)C2O)cc1I` (stereo unspecified): 102% and 123%.

Take `CCCCCCCOc1c(OC)cc(C2CC(=O)Nc3c2c(C)nn3-c2nc3ccccc3[nH]2)cc1OC` (stereo unspecified): the growth is -4.43% (active). The same measure for `C=CCNc1nc(O)c(/C=C2\C=Nc3ncccc32)s1`: 1.02% (active); for `N=C(N)/N=C(\CCc1nc2ccccc2[nH]1)c1nc2ccccc2[nH]1`: 109%. The figure for `O=C1C=CC(=O)c2c1nc1n2CCCC1` is 90.2%; for `c1ccc2cc(C[n+]3ccn(CCCCCCCCCCn4cc[n+](Cc5ccc6ccccc6c5)c4)c3)ccc2c1` it is -28.3% (active).

As to `Cc1ccc2c(c1)c(-c1nc(-c3c[nH]c4ncccc34)cs1)cn2C`, the growth was -2.68% (active). The same measure for `CC(=O)c1c(Nc2cccc(F)c2)[nH]c2c(Cl)cc(Cl)c(Cl)c2c1=O`: -10.2% (active). In the case of `CCOc1ccc(C(C)=O)cc1NC(=O)c1cccc(-c2nnn(CC)n2)c1`, the growth was 17.5%. In the case of `COc1ccc2cc(-c3nc(C)c(C(C)=O)c(-c4ccc(C)cc4)n3)ccc2c1`, the growth is 74.4%.

On to `COc1ccc(/C=C/C(=C/c2c(O)[nH]c3cc(Br)ccc23)N=O)cc1`, for which the growth was 114%.

Consider `CN1C(=O)/C(=C/c2ccc(C(=O)Nc3ncc(Cc4ccccc4Cl)s3)cc2)SC1=S`, for which the growth is 40.3%. As for `O=c1cc(-c2ccccc2)oc2c(O)c(O)ccc12`, the growth is 79.5%. As for `CS(=O)(=O)c1nccc(-c2c(-c3cccc(O)c3)nc3sccn23)n1`, the growth is 60.1%. On to `COc1cc(Cn2c(-c3ccccc3)cc3c2-c2oncc2CC3)cc(OC)c1OC`, for which the growth is -20.5% (active).

As to `C[C@@H]1COC(Nc2ccc3ncnc(Nc4ccc(OCc5nccs5)c(Cl)c4)c3c2)=N1`, the growth was -16.4% (active). Regarding `COc1cc2nc(N3CCCC3)nc(NCCc3ccccc3)c2cc1OC`, the growth was 6.66% (active). Consider `Cc1cc(NCc2cc(Nc3ccnc4cc(Cl)ccc34)ccc2F)nc(N2CCN(C)CC2)n1`, for which the growth is -45.9% (active).

Take `CCn1c(O)c(/C=N/NC(=O)C(C)c2ccc(CC(C)C)cc2)sc1=S` (stereo unspecified): the growth was 6.34% (active). For `N=C(N)c1ccc(-c2ccc(-c3ccc(Cl)cc3Cl)s2)cc1`, the growth was -57.1% (active). For the molecule `O=C1c2cccc3cccc(c23)C(=O)N1C/C=C/c1ccc2c3c(cccc13)C(=O)N(CCO)C2=O`, the growth was 79.8%. Consider `CN(C)CCCC1(c2ccc(F)cc2)OCc2cc(-c3ccc(C(F)(F)F)nc3)ccc21` (stereo unspecified), for which the growth was 73.3%. `O=c1c2ccccc2nc(SCCN2CCCCC2)n1CCc1ccccc1`: the growth is 92%. The same measure for `CN1CCN(c2ccc3c(C(N)=O)c(NC(=O)c4ccc(C(C)(C)C)cc4)sc3c2)CC1`: 90.7%.
